The source of these data is PubChem BioAssay (Tox21).

Molecules are shown by their SMILES. Inconclusive results are not listed. Calls of active or inactive are those of the source. The call rests on the fitted dose curve; in most records, active means well fitted cell-killing curve with a large enough effect in the repeat runs; inconclusive means weak or mixed curves, or effect the other way; inactive means flat fitted curve, though single readings scatter.
On the % scale 0 is the no-effect control and ±100 the full control effect.

The assay is described as follows: qHTS assay to identify small molecule agonists of the estrogen receptor beta (ER-beta) signaling pathway - cell viability counter screen (AID 1259380). Further: nearly all actives have a fitted effect of over 30% in size. Particulars: ER-beta-bla HEK293T viability, CellTiter-Glo luminescence, 16 h; series mostly up to 92.4 µM; activity change, negative = cytotoxicity: at the top concentration. An excerpt: National Center for Advancing Translational Sciences [NCATS]
NIH Chemical Genomics Center [NCGC]
U.S. Environmental Protection Agency [EPA]
National Institutes of Environmental Health Sciences [NIEHS]
National Toxicology Program [NTP]
U.S. Food and Drug Administration [FDA]
Estrogen receptor (ER), a nuclear hormone receptor, plays an important role in development, metabolic homeostasis and reproduction. Two subtypes of ER, ER-alpha and ER-beta, have similar expression patterns with some uniqueness in both types. Endocrine disrupting chemicals (EDCs) and their interactions with steroid hormone receptors like ER causes disruption of normal endocrine function. To identify the compounds that activate ER signaling, an ER beta-UAS-bla GripTite cell line (Life Technologies, Madison, WI, USA) containing a beta-lactamase reporter gene under the control of an UAS response element was used to screen Tox21 10K compound library. The cytotoxicity of the Tox21 compound library against the ER-beta-bla cell line was tested in parallel by measuring the cell viability using CellTiter-Glo assay in the same wells.
Tox21 Assay Protocol Summary:
ER-beta-UAS-bla HEK293T cells were dispensed at 2,000 cells/5 uL of assay medium containing 2% charcoal stripped FBS per well into black wall/clear-bottom 1536-well plates using a Multidrop Combi (ThermoFisher Scientific, Waltham, MA) dispenser. After the assay plates were incubated at a 37C and 5% CO2 for 6 hr, 23 nL of compounds dissolved in DMSO, positive controls or DMSO only was transferred to the assay plate by a Pintool station (Kalypsys, San Diego, CA). The plates were incubated at 37C and 5% CO2 for 16 hr. Then 1 uL of LiveBLAzerTM B/G FRET substrate was added using a BioRAPTR FRD (Flying Reagent Dispenser, Aurora Discovery, San Diego, CA) and then the plates were incubated at room temperature for 2 hours, and fluorescence intensity was measured by an Envision plate reader (PerkinElmer, Shelton, CT). For cell viability readout that measures cytotoxicity, 4 uL/well of CellTiter-Glo reagent was added into the assay plates using a FRD. After 30 min incubation at room temperature, the luminescence intensity in the plates was measured using a ViewLux (PerkinElmer) plate reader.
(In qHTS, concentration-response curves come from the screen itself.)
Consider `CC(=O)OC1CCCCC1C(C)(C)C` (stereo not given), for which the “activity change, negative = cytotoxicity” value was -0.0646% (inactive).
Take `NCCOCCN`: the “activity change, negative = cytotoxicity” value was 6.59% (inactive).
In the case of `CC(C)C1OCCN1CCOC(=O)NCCCCCCNC(=O)OCCN1CCOC1C(C)C` (stereo not given), the “activity change, negative = cytotoxicity” value was -2.56% (inactive).
Take `OC1(c2ccc(Cl)cc2)CCNCC1`: the “activity change, negative = cytotoxicity” value was -13.8% [at 42.5 µM] (inactive).
As for `CC/C(C)=N\O[Si](C)(O/N=C(\C)CC)O/N=C(\C)CC`, the “activity change, negative = cytotoxicity” value was -8.79% (inactive).
With `CC(CO)(CO)CO`, the “activity change, negative = cytotoxicity” value is 5.75% (inactive).
For `CN(C)CCOC(=O)C(c1ccccc1)C1(O)CCCC1` (stereo not given) the value was 2.25% [at 42.5 µM] (inactive); for `O=[N+]([O-])c1c(Cl)cc(Cl)cc1Cl`, 1.78% (inactive); for `C=C(C)C1CC=C(C)C(=O)C1` (stereo not given), 0.59% (inactive).
For `c1ccc2c(CC3=NCCN3)cccc2c1` the value was -13.2% [at 42.5 µM] (inactive).
The figure for `O=C(CN1CCNCC1)NC1CCCCC1` is 2.55% [at 42.5 µM] (inactive); for `CCCC(=O)OC/C=C(\C)CCC=C(C)C` it is 3.34% (inactive); for `Cc1ccnc(N)c1` it is -3.1% (inactive).
`O/N=C/C=N/O`: the “activity change, negative = cytotoxicity” value is 4.79% (inactive).
For the compound `C=CCOC(=O)CCCCCC`, the “activity change, negative = cytotoxicity” value was 10.2% (inactive).
For `COC(=O)c1cccc(Cl)c1`, the “activity change, negative = cytotoxicity” value is -1.58% (inactive).
As to `CCc1occc(=O)c1O`, the “activity change, negative = cytotoxicity” value was 0.798% (inactive).
`COc1c2occc2c(OC)c2c(=O)cc(C)oc12`: the “activity change, negative = cytotoxicity” value was 3.13% [at 42.5 µM] (inactive).
The figure for `CC1=C(O)C(=O)C(C)O1` (stereo not given) is 11.1% (inactive).
Turning to `COc1cc2c(cc1OC)CN(C(=O)[C@H](C)N[C@@H](CCc1ccccc1)C(=O)O)[C@H](C(=O)O)C2`, the “activity change, negative = cytotoxicity” value was 2.96% [at 42.5 µM] (inactive).
The figure for `C[C@H]1[C@@H](c2ccccc2)NC(=O)N1C` is 0.783% (inactive).
The figure for `CN(C)C(C)(C)CO` is 2.01% (inactive).
For `CCOCCOCC` the value was 0.161% (inactive); for `Cn1c(=O)c2[nH]c(Br)nc2n(C)c1=O`, 7.63% [at 42.5 µM] (inactive); for `O=C=NCC1CCCC(CN=C=O)C1` (stereo not given), 3.66% (inactive).
Consider `O=S(=O)(O)c1ccc2c(N=Nc3ccc(S(=O)(=O)O)c4ccccc34)c(O)c(S(=O)(=O)O)cc2c1`, for which the activity change, negative = cytotoxicity is 3.66% [at 8.39 µM] (inactive).
As to `CC(=O)CC(=O)OC(C)(C)C`, the “activity change, negative = cytotoxicity” value is -2.32% (inactive).
On to `CCCC(=O)OCCC(C)CCC=C(C)C` (stereo not given), for which the “activity change, negative = cytotoxicity” value was -5.63% (inactive).
`COC(=O)/C=C\C(=O)O`: the “activity change, negative = cytotoxicity” value was 0.191% (inactive).
The figure for `CC(C)C[C@@H]1[C@H](c2ccccc2)OC(=O)N1CCCN1CCCCCC1` is -7.3% [at 42.5 µM] (inactive).
The figure for `ONc1ccccc1` is 1.05% (inactive).
The figure for `CC(=O)c1cc(C)oc1C` is 2.7% (inactive); for `CCC/C=C(\C=O)CC` it is 4.54% (inactive); for `CN(C)CCCCl` it is -3.12% (inactive).
With `CC1=C(C(=O)O)N2C(=O)[C@@H](NC(=O)[C@H](N)C3=CCC=CC3)[C@H]2SC1`, the “activity change, negative = cytotoxicity” value was 5.01% [at 42.5 µM] (inactive).
The figure for `CC(C)=CCC[C@@](C)(O)[C@H]1CC=C(C)CC1` is -5.76% [at 42.5 µM] (inactive).
In the case of `C[C@]12CCC(=O)C=C1CC[C@H]1[C@@H]3CC[C@](O)(C(=O)CO)[C@@]3(C)C[C@H](O)[C@@]12F`, the “activity change, negative = cytotoxicity” value is 7.65% [at 42.5 µM] (inactive).
As to `CCC[C@@H]1C[C@@H](C(=O)N[C@@H]([C@H]2O[C@H](SC)[C@H](O)[C@@H](O)[C@H]2O)[C@@H](C)O)N(C)C1`, the “activity change, negative = cytotoxicity” value was 3.96% [at 42.5 µM] (inactive).
Regarding `CC(=O)Nc1ccc(OC(=O)c2ccccc2OC(C)=O)cc1`, the “activity change, negative = cytotoxicity” value was -8.6% [at 42.5 µM] (inactive).
`O=C1CCCCO1`: the “activity change, negative = cytotoxicity” value was 3.89% (inactive).
